Data as given in PubChem BioAssay (Tox21).
Records with an inconclusive call do not appear. Unmarked numbers belong to inactive results. Calls of active or inactive are those of the source. Calls come from the whole dose curve.
% is set by controls: 0 for no effect and ±100 for the full control effect.

Assay: qHTS assay for small molecule agonists of the p53 signaling pathway (AID 651631); note: nearly all actives have a fitted effect of over 15% in size
Conditions: HCT-116 p53RE-bla reporter, beta-lactamase FRET ratio, 16 h; series mostly up to 73.3 µM; activation: at the top concentration
How it was run: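 HCT-116 p53RE-bla reporter line, 16 h compound treatment at 37 °C, then fluorescence after 2 h with B/G FRET substrate.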
In the case of `CC(C)(C)c1cccc(O)c1`, the “activation” value is reported as 4.09%. In the case of `CCOc1ccccc1N`, the “activation” value is reported as -2.81%. With `CCCCCCC` the “activation” value was 0.419% [at 95.1 µM]. In the case of `CCN1CC(CCN2CCOCC2)C(c2ccccc2)(c2ccccc2)C1=O` (stereo unspecified), the “activation” value is reported as 3.14%. For `COC(=O)C(C)O` (stereo unspecified), the “activation” value was -1.55% [at 95.1 µM]. With `O=C1CCCc2ccccc21` the “activation” value was -2.67% [at 95.1 µM]. With `NC(=O)Cc1cccc(C(=O)c2ccccc2)c1N` the “activation” value was -2.63%. For `C=CC1CO1` (stereo unspecified), the “activation” value was -1.12% [at 95.1 µM]. With `CCN[C@H]1CN(CCCOC)S(=O)(=O)c2sc(S(N)(=O)=O)cc21` the “activation” value was 1.6% [at 34.7 µM]. With `CCCNC(C)C(=O)Nc1c(C)csc1C(=O)OC` (stereo unspecified) the “activation” value was 4.23% [at 34.7 µM]. In the case of `CC(=O)N[C@@H](CC(C)C)C(=O)O`, the “activation” value is reported as -1.75%. In the case of `O=C(O[C@@H](C(=O)O)[C@@H](OC(=O)c1ccccc1)C(=O)O)c1ccccc1`, the “activation” value is reported as -2.61% [at 95.1 µM]. With `C=CC(C)(O)CC/C=C(\C)CCC=C(C)C` (stereo unspecified) the Potency was “inactive”. With `CC(C)C(=O)OCC(C)(C)C(O)C(C)C` (stereo unspecified) the “activation” value was 3.56% [at 95.1 µM]. With `Cc1ccccc1C(=O)Nc1ccc(C(=O)N2CCCC(O)c3cc(Cl)ccc32)c(C)c1` (stereo unspecified) the “activation” value was -4.9%. With `CC(C)C(=O)OC/C=C/c1ccccc1` the “activation” value was -0.883%. For `CCOC(=O)[C@H](CCc1ccccc1)N[C@@H](C)C(=O)N1Cc2cc(OC)c(OC)cc2C[C@H]1C(=O)O`, the “activation” value was 1.42%. In the case of `CCOC(=O)C(Br)c1ccccc1` (stereo unspecified), the “activation” value is reported as -2.03%. For `C=C(C)C(=O)OCCOP(=O)(O)O`, the “activation” value was -1.18% [at 95.1 µM]. In the case of `NC/C=C/C(=O)O`, the “activation” value is reported as -4.82%. For `CC(C)c1ccccc1`, the “activation” value was -4.5% [at 95.1 µM]. For `CCCCCCCCCC/C=C/C#N`, the “activation” value was -2.06%. With `COc1ccccc1N1CCN(CCCNc2cc(=O)n(C)c(=O)n2C)CC1` the Potency was “inactive”. With `O=C1N(c2ccccc2)c2ccccc2C1(Cc1ccncc1)Cc1ccncc1` the “activation” value was -2.63%. In the case of `OCc1c2ccccc2cc2ccccc12`, the “activation” value is reported as 9.32% [at 95.1 µM]. For `CC(C)(CO)[C@@H](O)C(=O)NCCC(=O)O`, the Potency was “inactive”. In the case of `NCCC(O)(P(=O)(O)O)P(=O)(O)O`, the “activation” value is reported as -3.92%. With `CN(C)Cc1ccccc1` the Potency was “inactive”. With `CC/C=C\CCOC(=O)CCCCC` the “activation” value was 0.9%. For `COC(=O)c1ccc(OC)cc1`, the “activation” value was -2.07%. For `Cc1cc(S(=O)(=O)O)c(N)cc1Cl`, the “activation” value was -2.7% [at 95.1 µM]. In the case of `O=C(O)c1ccccc1Nc1cc(Cl)ccc1C(=O)O`, the “activation” value is reported as -0.451%. For `CCCCNC(=S)NCCCC`, the “activation” value was -2.55%. In the case of `O=C(O)c1cccc(Cl)c1Cl`, the “activation” value is reported as 1.81%. In the case of `C=CCc1cc(OC)c(O)c(C(=O)NCCO)c1`, the “activation” value is reported as -2.5%. For `CC(C)(C)c1ccc(OC(=O)c2ccccc2O)cc1`, the “activation” value was -2.27%.
